Values joined by “and” are separate entries in the source; they are usually repeats but may differ in a detail not shown here. Equal values may be shown once. Hit rate of the full screen: of about 5,500 compounds, about 2,000 (36%) were called active. About 18% were inconclusive and are not listed. Cut-off read from the data, not from the text of the source: active = normalized growth mostly below about 0.91 (no sharp cut-off); inconclusive = no clear call, values can overlap the other calls; inactive = mostly above about 0.92. This is one part of the list.
Assay: chemical genetic growth profiling, strain panel (AID 1159580);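 note: tested at 20 µM; growth read once vehicle control cultures reached saturation at 30 °C; 1 = growth at the plate median or of vehicle wells; lower values mean less growth of the strain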
Conditions: S. cerevisiae deletion strains, growth OD

Measured: normalized growth

Oc1cc2c(cc1O)C1c3ccc(O)c(O)c3OCC1(O)C2 (centres undefined)
inactive: locus YAL021C, strain ccr4, stronger effect = lower value 1 | locus YAL030W, strain snc1, stronger effect = lower value 1.01 | locus YBL061C, strain skt5, stronger effect = lower value 0.993 | locus YBR009C, strain hhf1, stronger effect = lower value 1 | locus YBR021W, strain FUR4, stronger effect = lower value 1.01 | locus YBR023C, strain chs3, stronger effect = lower value 0.995 | locus YBR171W, strain sec66, stronger effect = lower value 1.01 | locus YBR229C, strain ROT2, stronger effect = lower value 1 | locus YBR231C, strain swc5, stronger effect = lower value 0.956 | locus YBR279W, strain paf1, stronger effect = lower value 0.984 | locus YCL011C, strain gbp2, stronger effect = lower value 1.01 | locus YCL016C, strain dcc1, stronger effect = lower value 1 | locus YCL029C, strain bik1, stronger effect = lower value 0.997 | locus YCL069W, strain vba3, stronger effect = lower value 1.02 | locus YCR088W, strain abp1, stronger effect = lower value 1.02 | locus YDL005C, strain med2, stronger effect = lower value 1 | locus YDL035C, strain GPR1, stronger effect = lower value 0.973 | locus YDL040C, strain nat1, stronger effect = lower value 1.04 | locus YDL074C, strain BRE1, stronger effect = lower value 0.852 | locus YDL101C, strain DUN1, stronger effect = lower value 0.908 | locus YDL185W, strain tfp1, stronger effect = lower value 0.961 | locus YDL192W, strain arf1, stronger effect = lower value 0.997 | locus YDR001C, strain nth1, stronger effect = lower value 1.02 | locus YDR069C, strain doa4, stronger effect = lower value 0.936 | locus YDR101C, strain arx1, stronger effect = lower value 1.07 | locus YDR137W, strain rgp1, stronger effect = lower value 1.05 | locus YDR159W, strain sac3, stronger effect = lower value 1.03 | locus YDR195W, strain ref2 1.02 | locus YDR297W, strain sur2, stronger effect = lower value 1.01 | locus YDR318W, strain mcm21, stronger effect = lower value 0.99 | locus YDR334W, strain swr1, stronger effect = lower value 0.991 | locus YDR335W, strain msn5, stronger effect = lower value 0.996 | locus YDR388W, stronger effect = lower value 0.998 | locus YDR392W, strain spt3, stronger effect = lower value 0.991 | locus YDR502C, strain sam2, stronger effect = lower value 1.01 | locus YEL003W, strain gim4, stronger effect = lower value 1.01 | locus YEL037C, strain rad23, stronger effect = lower value 1.02 | locus YEL061C, strain CIN8 (second series), stronger effect = lower value 1.02 | locus YEL061C, strain CIN8, stronger effect = lower value 0.964 | locus YER015W, strain faa2, stronger effect = lower value 0.983 | locus YER016W, strain bim1, stronger effect = lower value 1.02 | locus YER110C, stronger effect = lower value 0.999 | locus YER111C, strain swi4, stronger effect = lower value 0.961 | locus YER155C, strain BEM2 (second series), stronger effect = lower value 1.02 | locus YER155C, strain BEM2, stronger effect = lower value 1.02 | locus YER167W, strain BCK2, stronger effect = lower value 1.04 | locus YFR010W, strain ubp6, stronger effect = lower value 0.983 | locus YGL078C, strain dbp3, stronger effect = lower value 0.972 | locus YGL086W, strain mad1, stronger effect = lower value 0.966 | locus YGL173C, strain kem1, stronger effect = lower value 0.985 | locus YGL227W, strain vid30, stronger effect = lower value 1.01 | locus YGL240W, strain doc1, stronger effect = lower value 1.04 | locus YGL248W, strain PDE1, stronger effect = lower value 0.893 | locus YGL253W, strain hxk2, stronger effect = lower value 1.01 | locus YGR078C, strain PAC10, stronger effect = lower value 0.916 | locus YGR135W, strain pre9, stronger effect = lower value 0.946 | locus YGR252W, strain gcn5, stronger effect = lower value 0.992 | locus YHR013C, strain ard1, stronger effect = lower value 0.987 | locus YHR027C, strain rpn1, stronger effect = lower value 0.98 | locus YHR030C, strain SLT2, stronger effect = lower value 1 | locus YHR079C, strain IRE1 (second series), stronger effect = lower value 1.01 | locus YHR079C, strain IRE1, stronger effect = lower value 1.01 | locus YHR094C, strain hxt1, stronger effect = lower value 1.01 | locus YHR142W, strain chs7, stronger effect = lower value 0.99 | locus YHR200W, strain rpn10, stronger effect = lower value 0.976 | locus YIL066C, strain RNR3, stronger effect = lower value 0.939 | locus YIL073C, strain SPO22, stronger effect = lower value 0.683 | locus YIL125W, strain kgd1, stronger effect = lower value 1 | locus YIR030C, strain dcg1, stronger effect = lower value 1.01 | locus YJL092W, strain hpr5, stronger effect = lower value 1.02 | locus YJL095W, strain BCK1 (second series), stronger effect = lower value 1.01 | locus YJL095W, strain BCK1, stronger effect = lower value 0.811 and 0.994 | locus YJL115W, strain asf1, stronger effect = lower value 1 | locus YJL129C, strain trk1, stronger effect = lower value 1.07 | locus YJL134W, strain LCB3, stronger effect = lower value 0.992 | locus YJL154C, strain vps35, stronger effect = lower value 1.02 | locus YJL164C, strain tpk1, stronger effect = lower value 0.991 | locus YJL166W, strain qcr8, stronger effect = lower value 0.991 | locus YJL168C, strain set2, stronger effect = lower value 0.984 | locus YJR043C, strain POL32, stronger effect = lower value 0.95 | locus YJR066W, strain TOR1, stronger effect = lower value 0.913 | locus YKL009W, strain mrt4, stronger effect = lower value 1.06 | locus YKL068W, stronger effect = lower value 0.983 | locus YKL085W, strain MDH1 (second series), stronger effect = lower value 0.977 | locus YKL085W, strain MDH1, stronger effect = lower value 0.977 | locus YKL160W, strain elf1, stronger effect = lower value 0.983 | locus YKR001C, strain vps1, stronger effect = lower value 1.03 | locus YKR026C, strain gcn3, stronger effect = lower value 1.01 | locus YKR091W, strain srl3, stronger effect = lower value 1.02 | locus YLL001W, strain dnm1, stronger effect = lower value 1.01 | locus YLL026W, stronger effect = lower value 1.01 | locus YLL041C, strain sdh2, stronger effect = lower value 1.03 | locus YLR027C, strain aat2, stronger effect = lower value 0.984 | locus YLR039C, strain RIC1, stronger effect = lower value 0.916 | locus YLR058C, strain SHM2, stronger effect = lower value 0.916 | locus YLR102C, strain apc9, stronger effect = lower value 0.998 | locus YLR113W, strain HOG1, stronger effect = lower value 1.07 | locus YLR221C, strain rsa3, stronger effect = lower value 0.986 | locus YLR258W, strain gsy2, stronger effect = lower value 1.02 | locus YLR262C, strain YPT6 (second series), stronger effect = lower value 0.979 | locus YLR268W, strain sec22, stronger effect = lower value 1.04 | locus YLR320W, strain mms22, stronger effect = lower value 0.999 | locus YLR330W, strain CHS5, stronger effect = lower value 0.974 | locus YLR342W, strain FKS1, stronger effect = lower value 0.979 | locus YLR357W, strain rsc2, stronger effect = lower value 0.907 | locus YLR370C, strain arc18, stronger effect = lower value 0.987 | locus YLR371W, strain rom2, stronger effect = lower value 0.932 | locus YLR384C, strain iki3, stronger effect = lower value 1 | locus YLR418C, strain cdc73, stronger effect = lower value 0.963 | locus YML032C, strain rad52, stronger effect = lower value 1.07 | locus YML120C, strain ndi1, stronger effect = lower value 1.04 | locus YML124C, strain tub3, stronger effect = lower value 1.02 | locus YMR078C, strain ctf18, stronger effect = lower value 1.01 | locus YMR125W, strain sto1, stronger effect = lower value 1.05 | locus YMR129W, stronger effect = lower value 1.03 | locus YMR205C, strain PFK2, stronger effect = lower value 1.02 | locus YMR223W, strain ubp8, stronger effect = lower value 0.977 | locus YMR231W, strain pep5, stronger effect = lower value 0.995 | locus YMR307W, strain GAS1, stronger effect = lower value 0.784 | locus YNL067W, strain RPL9B, stronger effect = lower value 0.931 | locus YNL071W, strain lat1, stronger effect = lower value 1.01 | locus YNL153C, strain GIM3, stronger effect = lower value 0.908 | locus YNL183C, strain NPR1, stronger effect = lower value 0.907 | locus YNL209W, strain ssb2, stronger effect = lower value 0.958 | locus YNL233W, strain BNI4, stronger effect = lower value 0.911 | locus YNL248C, strain rpa49, stronger effect = lower value 0.995 | locus YNL250W, strain rad50, stronger effect = lower value 0.952 | locus YNL271C, strain bni1, stronger effect = lower value 0.988 | locus YNL298W, strain CLA4, stronger effect = lower value 0.991 | locus YNL307C, strain MCK1, stronger effect = lower value 0.996 | locus YNL322C, strain KRE1 (second series), stronger effect = lower value 1.01 | locus YNR049C, strain mso1, stronger effect = lower value 1.02 | locus YNR052C, strain pop2, stronger effect = lower value 0.954 | locus YOL006C, strain TOP1, stronger effect = lower value 0.585 | locus YOL012C, strain htz1 0.422 | locus YOL147C, strain pex11, stronger effect = lower value 1.01 | locus YOR001W, strain rrp6, stronger effect = lower value 0.991 | locus YOR061W, strain CKA2, stronger effect = lower value 0.945 | locus YOR069W, strain VPS5, stronger effect = lower value 0.953 | locus YOR070C, strain gyp1, stronger effect = lower value 0.965 | locus YOR080W, strain dia2, stronger effect = lower value 1.01 | locus YOR083W, strain WHI5, stronger effect = lower value 0.971 | locus YOR106W, strain vam3, stronger effect = lower value 0.985 | locus YOR136W, strain idh2, stronger effect = lower value 1.02 | locus YOR144C, strain elg1, stronger effect = lower value 1.01 | locus YOR184W, strain ser1, stronger effect = lower value 1.09 | locus YOR231W, strain MKK1, stronger effect = lower value 1.01 | locus YOR265W, strain rbl2, stronger effect = lower value 1 | locus YOR270C, strain vph1, stronger effect = lower value 1.05 | locus YOR290C, strain snf2, stronger effect = lower value 0.997 | locus YOR316C, strain cot1, stronger effect = lower value 0.996 | locus YPL051W, strain arl3, stronger effect = lower value 0.929 | locus YPL078C, strain atp4, stronger effect = lower value 1.02 | locus YPL106C, strain sse1, stronger effect = lower value 0.957 | locus YPL240C, strain hsp82, stronger effect = lower value 1.02 | locus YPL256C, strain CLN2, stronger effect = lower value 1.02 | locus YPR119W, strain clb2, stronger effect = lower value 1.01 | locus YPR141C, strain kar3, stronger effect = lower value 0.982 | locus YPR163C, strain tif3, stronger effect = lower value 1.01 | locus YPR167C, strain met16, stronger effect = lower value 1.01 | strain wtn01, stronger effect = lower value 1.02
active: locus YDL134C, strain PPH21, stronger effect = lower value 0.832 | locus YDR162C, strain NBP2, stronger effect = lower value 0.821 | locus YHR129C, strain ARP1, stronger effect = lower value 0.912 | locus YJL187C, strain SWE1 (second series), stronger effect = lower value 0.856 | locus YLR342W, strain FKS1 (second series), stronger effect = lower value 0.696 | locus YML016C, strain PPZ1, stronger effect = lower value 0.86 | locus YMR058W, strain fet3, stronger effect = lower value 0.784 | locus YNL322C, strain KRE1, stronger effect = lower value 0.902

From PubChem BioAssay AID1159580 (chemical genetic matrix, 2015)
